# Experimental data from the supplement of paper PMC8728848.
# Many of the other results were omitted from the sample, so the strongest signals are more common in it than they were.
# Legend:
# Assay in all cases: glycan array binding signal (z-score within array); higher = stronger binding
# Settings in all cases: glycan notation: IUPAC condensed, linker removed
# [1] = target: Gal(b1-4)GlcNAc(b1-3)Gal(b1-4)GlcNAc(b1-3)Gal(b1-4)GlcNAc(b1-3)Gal(b1-4)GlcNAc(b1-2)Man(a1-3)[Gal(b1-4)GlcNAc(b1-3)Gal(b1-4)GlcNAc(b1-3)Gal(b1-4)GlcNAc(b1-3)Gal(b1-4)GlcNAc(b1-2)Man(a1-6)]Man(b1-4)GlcNAc(b1-4)GlcNAc
# How it was run: (§1)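 Negative Z-scores can be read as non-binding. The Z-score is calculated within each array and then averaged across arrays of one protein sequence at different concentrations or buffers and across linkers. Arrays, 3228 in all, were curated from the Consortium for Functional Glycomics database and kept only where the protein sequence was available.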
# [2] = target: Gal(b1-4)GlcNAc(b1-3)Gal(b1-4)GlcNAc(b1-3)Gal(b1-4)GlcNAc(b1-3)Gal(b1-4)GlcNAc(b1-3)Gal(b1-4)GlcNAc(b1-2)Man(a1-3)[Gal(b1-4)GlcNAc(b1-3)Gal(b1-4)GlcNAc(b1-3)Gal(b1-4)GlcNAc(b1-3)Gal(b1-4)GlcNAc(b1-3)Gal(b1-4)GlcNAc(b1-2)Man(a1-6)]Man(b1-4)GlcNAc(b1-4)[Fuc(a1-6)]GlcNAc
# How it was run: as §1
# [3] = target: Gal(b1-4)GlcNAc(b1-6)[Gal(b1-3)]GalNAc
# How it was run: as §1
# [4] = target: Gal3S(b1-3)[Fuc(a1-4)]GlcNAc
# How it was run: as §1
# GalNAc(a1-3)GalNAc = target: GalNAc(a1-3)GalNAc
# How it was run: as §1
# [5] = target: GalNAc(b1-4)GlcNAc(b1-2)Man(a1-3)[GalNAc(b1-4)GlcNAc(b1-2)Man(a1-6)]Man(b1-4)GlcNAc(b1-4)GlcNAc
# How it was run: as §1
# [6] = target: GalNAc(b1-4)GlcNAc(b1-3)GalNAc(b1-4)GlcNAc
# How it was run: as §1
# GlcA(b1-6)Gal = target: GlcA(b1-6)Gal
# How it was run: as §1
# [7] = target: GlcNAc(a1-4)Gal(b1-4)GlcNAc
# How it was run: as §1
# [8] = target: GlcNAc(b1-3)Gal(b1-4)GlcNAc
# How it was run: as §1
# [9] = target: GlcNAc(b1-3)Gal(b1-4)GlcNAc(b1-6)[Gal(b1-3)]GalNAc
# How it was run: as §1
# [10] = target: GlcNAc(b1-3)Gal(b1-4)GlcNAc(b1-6)[GlcNAc(b1-3)Gal(b1-3)]GalNAc
# How it was run: as §1
# [11] = target: GlcNAc(b1-3)Gal(b1-4)GlcNAc(b1-6)[GlcNAc(b1-3)]Gal(b1-4)GlcNAc
# How it was run: as §1
# [12] = target: Kdn(a2-3)Gal(b1-4)[Fuc(a1-3)]GlcNAc
# How it was run: as §1
# [13] = target: Neu5Ac(a2-3)Gal(b1-4)GlcNAc(b1-2)Man(a1-3)[Neu5Ac(a2-3)Gal(b1-4)GlcNAc(b1-2)Man(a1-6)]Man(b1-4)GlcNAc(b1-4)GlcNAc
# How it was run: as §1
# [14] = target: Neu5Ac(a2-3)Gal(b1-4)GlcNAc(b1-3)Gal(b1-3)GlcNAc
# How it was run: as §1
# [15] = target: Neu5Ac(a2-3)Gal(b1-4)GlcNAc(b1-3)Gal(b1-4)GlcNAc(b1-3)GalNAc
# How it was run: as §1
# [16] = target: Neu5Ac(a2-3)Gal(b1-4)GlcNAc(b1-3)Gal(b1-4)GlcNAc(b1-6)[Gal(b1-3)]GalNAc
# How it was run: as §1
# [17] = target: Neu5Ac(a2-6)Gal(b1-4)GlcNAc(b1-2)Man(a1-3)Man(b1-4)GlcNAc(b1-4)GlcNAc
# How it was run: as §1
# [18] = target: Neu5Ac(a2-6)Gal(b1-4)GlcNAc(b1-2)Man(a1-3)[Man(a1-6)]Man(b1-4)GlcNAc(b1-4)GlcNAc
# How it was run: as §1
# [19] = target: Neu5Ac(a2-6)Gal(b1-4)GlcNAc(b1-2)Man(a1-6)[Man(a1-3)]Man(b1-4)GlcNAc(b1-4)GlcNAc
# How it was run: as §1
# [20] = target: Neu5Ac(a2-6)Gal(b1-4)GlcNAc(b1-3)[Neu5Ac(a2-6)Gal(b1-4)GlcNAc(b1-6)]GalNAc
# How it was run: as §1
# [21] = target: Neu5Ac(a2-6)GlcNAc(b1-4)GlcNAc(b1-4)GlcNAc
# How it was run: as §1
# [22] = target: Neu5Ac(a2-8)Neu5Ac(a2-3)Gal(b1-3)GalNAc(b1-4)[Neu5Ac(a2-3)]Gal(b1-4)Glc
# How it was run: as §1
# [23] = target: Neu5Ac(a2-8)Neu5Ac(a2-8)Neu5Ac(a2-8)Neu5Ac(a2-3)[GalNAc(b1-4)]Gal(b1-4)Glc
# How it was run: as §1
# [24] = target: Neu5Gc(b2-6)Gal(b1-4)GlcNAc
# How it was run: as §1
binder,measurement,setting,value
"CFEM-PPm (Pichia pastoris), F2QPV1 (protein) AVATPPACLLACAAEVVKESSDCDALNNIQCICENEGSAIHACLESTCPDGLSSTALQSFEDVCE",glycan array binding signal (z-score),[1],-0.09
same,glycan array binding signal (z-score),[2],-0.233
same,glycan array binding signal (z-score),[3],1.67
same,glycan array binding signal (z-score),[4],-0.262
same,glycan array binding signal (z-score),GalNAc(a1-3)GalNAc,-0.194
same,glycan array binding signal (z-score),[5],0.149
same,glycan array binding signal (z-score),[6],-0.226
same,glycan array binding signal (z-score),GlcA(b1-6)Gal,2.41
same,glycan array binding signal (z-score),[7],-0.205
same,glycan array binding signal (z-score),[8],0.308
same,glycan array binding signal (z-score),[9],0.543
same,glycan array binding signal (z-score),[10],-0.173
same,glycan array binding signal (z-score),[11],-0.353
same,glycan array binding signal (z-score),[12],0.034
same,glycan array binding signal (z-score),[13],-0.218
same,glycan array binding signal (z-score),[14],-0.197
same,glycan array binding signal (z-score),[15],-0.282
same,glycan array binding signal (z-score),[16],0.598
same,glycan array binding signal (z-score),[17],-0.215
same,glycan array binding signal (z-score),[18],-0.253
same,glycan array binding signal (z-score),[19],-0.345
same,glycan array binding signal (z-score),[20],0.043
same,glycan array binding signal (z-score),[21],-0.354
same,glycan array binding signal (z-score),[22],0.442
same,glycan array binding signal (z-score),[23],-0.319
same,glycan array binding signal (z-score),[24],-0.034
